# Measurements taken from the supplement of paper PMC10849652.
# The full data set covers some 7,900 targets. This sample favours those with a hit. About 0.6% of all pairs of compound and target were hits. Unmarked numbers belong to inactive results.
# What was measured:
# Test in all cases: log2 fold change, soluble protein after heating vs DMSO (PISA); higher = thermal stabilisation; K562 cells, 10 uM, 30 min; active = over 0.2 and 3.5 SD of the protein, either way, in both replicates (recomputed)
# [1] = compound: NC(=O)Nc1cc(-c2cccc(F)c2)sc1C(=O)N[C@H]1CCCNC1
# Outline: (§1)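 Soluble protein was defined as the supernatant after 21,000xg for 90 min. It came from K562 cells at 2×10^6 cells/mL given 10 μM compound for 30 min, heated in aliquots for 3 min across 48°C-58°C, pooled, and extracted in PBS with 0.5% NP-40 at 4°C, and was quantified by TMTpro 16plex LC-MS/MS with equalised channel sums. Thermal stability against control samples, from duplicates, is reported as log2 fold change.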
# [2] = compound: NC(=O)c1cnc(N[C@@H]2CCCC[C@@H]2N)nc1Nc1cccc(-n2nccn2)c1
# Outline: as §1
# [3] = compound: NC1(c2ccc(-c3nc4ccn5c(=O)[nH]nc5c4cc3-c3ccccc3)cc2)CCC1
# Outline: as §1
# [4] = compound: NCC(=O)Nc1ccc(-n2nc(C(F)(F)F)cc2-c2ccc3c(ccc4ccccc43)c2)cc1
# Outline: as §1
# entinostat = compound: Nc1ccccc1NC(=O)c1ccc(CNC(=O)OCc2cccnc2)cc1 [entinostat]
# Outline: as §1
# vorinostat = compound: O=C(CCCCCCC(=O)Nc1ccccc1)NO [vorinostat]
# Outline: as §1
# citarinostat = compound: O=C(CCCCCCNC(=O)c1cnc(N(c2ccccc2)c2ccccc2Cl)nc1)NO [citarinostat]
# Outline: as §1
# silmitasertib = compound: O=C(O)c1ccc2c(c1)nc(Nc1cccc(Cl)c1)c1ccncc12 [silmitasertib]
# Outline: as §1
# [5] = compound: O=C1NC(=O)C(c2cnc3ccccn23)=C1c1cn2c3c(cc(F)cc13)CN(C(=O)N1CCCCC1)CC2
# Outline: as §1
# [6] = compound: c1cc(OCCN2CCCCC2)cc(-c2n[nH]c3ccc(-c4nnc[nH]4)cc23)c1
# Outline: as §1
# UniProt Q9BRT3, sequence (Q9BRT3 whole entry, looked up): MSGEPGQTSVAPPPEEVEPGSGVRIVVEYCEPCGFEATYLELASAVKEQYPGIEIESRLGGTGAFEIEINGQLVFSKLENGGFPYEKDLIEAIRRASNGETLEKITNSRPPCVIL
# UniProt P23276, sequence (P23276 whole entry, looked up): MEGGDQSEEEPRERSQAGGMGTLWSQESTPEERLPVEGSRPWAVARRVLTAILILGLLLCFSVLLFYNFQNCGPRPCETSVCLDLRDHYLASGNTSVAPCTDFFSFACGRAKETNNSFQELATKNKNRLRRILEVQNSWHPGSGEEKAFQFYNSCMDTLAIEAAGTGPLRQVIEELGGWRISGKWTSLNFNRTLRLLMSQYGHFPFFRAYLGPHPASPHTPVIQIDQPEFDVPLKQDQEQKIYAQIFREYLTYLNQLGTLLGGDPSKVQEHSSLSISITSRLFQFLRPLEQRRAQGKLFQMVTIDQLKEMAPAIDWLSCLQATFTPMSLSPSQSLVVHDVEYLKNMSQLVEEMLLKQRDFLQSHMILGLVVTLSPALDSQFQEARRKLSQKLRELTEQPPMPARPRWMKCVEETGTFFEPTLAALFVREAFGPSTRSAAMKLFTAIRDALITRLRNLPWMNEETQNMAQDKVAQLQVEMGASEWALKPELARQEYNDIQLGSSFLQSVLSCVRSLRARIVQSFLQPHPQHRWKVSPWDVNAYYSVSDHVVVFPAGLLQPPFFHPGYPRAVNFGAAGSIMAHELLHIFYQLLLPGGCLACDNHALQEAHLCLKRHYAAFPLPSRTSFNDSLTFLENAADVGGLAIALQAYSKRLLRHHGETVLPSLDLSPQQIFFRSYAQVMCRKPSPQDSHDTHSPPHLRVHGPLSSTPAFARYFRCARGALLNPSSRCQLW
# UniProt O43318, sequence (O43318 whole entry, looked up): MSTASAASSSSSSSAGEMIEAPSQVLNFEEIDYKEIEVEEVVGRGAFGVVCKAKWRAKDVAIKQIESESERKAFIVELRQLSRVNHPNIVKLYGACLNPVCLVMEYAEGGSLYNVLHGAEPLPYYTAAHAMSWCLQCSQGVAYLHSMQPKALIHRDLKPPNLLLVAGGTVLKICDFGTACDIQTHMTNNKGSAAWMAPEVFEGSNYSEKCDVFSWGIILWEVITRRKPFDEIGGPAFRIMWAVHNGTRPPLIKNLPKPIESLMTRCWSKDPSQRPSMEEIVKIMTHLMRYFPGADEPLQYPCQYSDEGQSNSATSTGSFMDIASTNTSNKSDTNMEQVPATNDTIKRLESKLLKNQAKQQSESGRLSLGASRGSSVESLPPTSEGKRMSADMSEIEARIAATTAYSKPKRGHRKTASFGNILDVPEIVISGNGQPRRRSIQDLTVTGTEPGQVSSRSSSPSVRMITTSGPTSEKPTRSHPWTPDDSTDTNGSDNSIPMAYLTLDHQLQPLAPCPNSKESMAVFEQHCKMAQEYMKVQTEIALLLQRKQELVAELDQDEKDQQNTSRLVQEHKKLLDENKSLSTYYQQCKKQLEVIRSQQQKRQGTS
# UniProt Q96PV6, sequence (Q96PV6 whole entry, looked up): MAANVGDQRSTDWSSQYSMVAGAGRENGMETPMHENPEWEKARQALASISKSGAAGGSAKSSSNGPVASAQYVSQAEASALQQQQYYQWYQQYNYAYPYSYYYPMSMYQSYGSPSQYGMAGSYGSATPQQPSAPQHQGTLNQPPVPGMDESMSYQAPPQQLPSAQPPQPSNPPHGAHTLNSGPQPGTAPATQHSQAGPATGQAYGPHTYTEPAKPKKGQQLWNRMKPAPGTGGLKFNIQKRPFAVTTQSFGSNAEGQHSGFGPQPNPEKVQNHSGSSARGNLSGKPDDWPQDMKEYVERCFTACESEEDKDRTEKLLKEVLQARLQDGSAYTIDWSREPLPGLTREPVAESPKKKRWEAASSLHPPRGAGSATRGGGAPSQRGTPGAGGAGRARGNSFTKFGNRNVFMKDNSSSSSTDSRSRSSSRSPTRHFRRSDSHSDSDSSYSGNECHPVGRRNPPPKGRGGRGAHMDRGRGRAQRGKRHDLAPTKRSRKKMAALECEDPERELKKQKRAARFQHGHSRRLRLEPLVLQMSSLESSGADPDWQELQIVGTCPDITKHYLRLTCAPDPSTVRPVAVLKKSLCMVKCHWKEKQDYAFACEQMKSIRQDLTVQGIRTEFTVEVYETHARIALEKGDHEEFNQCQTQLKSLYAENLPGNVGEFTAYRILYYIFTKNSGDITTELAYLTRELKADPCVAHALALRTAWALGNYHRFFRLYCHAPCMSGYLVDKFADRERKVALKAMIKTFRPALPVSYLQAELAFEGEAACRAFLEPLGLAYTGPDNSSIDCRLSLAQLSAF
# UniProt Q9NUN5, sequence (Q9NUN5 whole entry, looked up): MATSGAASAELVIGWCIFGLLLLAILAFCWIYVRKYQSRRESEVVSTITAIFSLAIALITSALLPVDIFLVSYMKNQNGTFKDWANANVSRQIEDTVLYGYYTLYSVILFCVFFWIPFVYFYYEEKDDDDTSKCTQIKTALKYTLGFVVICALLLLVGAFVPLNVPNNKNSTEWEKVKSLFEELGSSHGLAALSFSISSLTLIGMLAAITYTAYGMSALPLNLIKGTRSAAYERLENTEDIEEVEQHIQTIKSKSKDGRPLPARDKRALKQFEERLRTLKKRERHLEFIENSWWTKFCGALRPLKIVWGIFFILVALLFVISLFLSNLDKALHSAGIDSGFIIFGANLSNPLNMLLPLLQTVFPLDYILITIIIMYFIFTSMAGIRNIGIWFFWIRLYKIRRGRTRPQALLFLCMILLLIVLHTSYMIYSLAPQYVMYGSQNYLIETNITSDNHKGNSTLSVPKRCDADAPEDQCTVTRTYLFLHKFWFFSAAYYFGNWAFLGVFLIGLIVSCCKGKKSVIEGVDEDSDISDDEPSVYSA
# UniProt Q9UHB6, sequence (Q9UHB6 whole entry, looked up): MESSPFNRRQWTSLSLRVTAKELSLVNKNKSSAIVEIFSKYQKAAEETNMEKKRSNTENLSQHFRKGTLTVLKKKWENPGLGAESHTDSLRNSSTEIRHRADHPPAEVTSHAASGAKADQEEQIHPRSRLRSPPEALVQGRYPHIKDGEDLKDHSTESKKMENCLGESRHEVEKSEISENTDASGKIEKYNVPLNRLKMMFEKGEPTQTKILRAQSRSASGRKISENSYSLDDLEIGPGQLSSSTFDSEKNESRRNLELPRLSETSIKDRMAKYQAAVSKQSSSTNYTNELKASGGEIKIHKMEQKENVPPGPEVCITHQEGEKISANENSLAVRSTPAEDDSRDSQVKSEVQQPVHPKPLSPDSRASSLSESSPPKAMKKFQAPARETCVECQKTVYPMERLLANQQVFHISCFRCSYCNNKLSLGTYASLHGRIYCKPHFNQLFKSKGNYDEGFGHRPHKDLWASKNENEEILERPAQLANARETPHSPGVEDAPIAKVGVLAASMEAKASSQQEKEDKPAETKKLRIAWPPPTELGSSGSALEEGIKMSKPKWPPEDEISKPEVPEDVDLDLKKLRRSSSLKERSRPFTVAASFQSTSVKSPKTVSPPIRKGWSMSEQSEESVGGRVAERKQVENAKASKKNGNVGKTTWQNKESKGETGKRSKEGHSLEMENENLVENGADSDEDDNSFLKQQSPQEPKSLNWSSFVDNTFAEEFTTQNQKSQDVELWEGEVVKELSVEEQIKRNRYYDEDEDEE
# UniProt P32019, sequence (P32019 whole entry, looked up): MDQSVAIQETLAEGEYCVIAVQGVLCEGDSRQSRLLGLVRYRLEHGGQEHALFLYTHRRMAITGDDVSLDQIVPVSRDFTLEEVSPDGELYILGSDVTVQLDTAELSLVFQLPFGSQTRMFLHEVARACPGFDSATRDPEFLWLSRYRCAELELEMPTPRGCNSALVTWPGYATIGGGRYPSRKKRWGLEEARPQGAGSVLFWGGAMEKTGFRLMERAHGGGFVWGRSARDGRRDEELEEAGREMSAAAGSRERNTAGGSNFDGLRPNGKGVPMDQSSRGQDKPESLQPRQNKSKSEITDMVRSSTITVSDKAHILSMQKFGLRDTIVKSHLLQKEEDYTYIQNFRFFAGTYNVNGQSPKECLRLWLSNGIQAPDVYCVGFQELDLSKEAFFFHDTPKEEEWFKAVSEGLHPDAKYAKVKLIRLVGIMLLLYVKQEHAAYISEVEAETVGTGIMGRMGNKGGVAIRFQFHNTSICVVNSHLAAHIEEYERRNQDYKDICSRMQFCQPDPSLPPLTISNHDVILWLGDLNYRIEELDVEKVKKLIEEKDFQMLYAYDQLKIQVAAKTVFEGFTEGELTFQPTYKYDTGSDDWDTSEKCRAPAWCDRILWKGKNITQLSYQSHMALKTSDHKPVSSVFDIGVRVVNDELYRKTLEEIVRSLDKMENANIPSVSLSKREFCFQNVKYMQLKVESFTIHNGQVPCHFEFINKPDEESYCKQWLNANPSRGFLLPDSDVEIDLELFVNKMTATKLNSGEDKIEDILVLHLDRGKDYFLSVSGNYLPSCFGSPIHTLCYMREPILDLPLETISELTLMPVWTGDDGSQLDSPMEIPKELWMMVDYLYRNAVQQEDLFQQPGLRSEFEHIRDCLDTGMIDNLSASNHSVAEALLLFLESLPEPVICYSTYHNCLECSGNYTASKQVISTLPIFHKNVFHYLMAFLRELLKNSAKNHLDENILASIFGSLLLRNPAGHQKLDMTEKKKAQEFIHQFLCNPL
# UniProt O95232, sequence (O95232 whole entry, looked up): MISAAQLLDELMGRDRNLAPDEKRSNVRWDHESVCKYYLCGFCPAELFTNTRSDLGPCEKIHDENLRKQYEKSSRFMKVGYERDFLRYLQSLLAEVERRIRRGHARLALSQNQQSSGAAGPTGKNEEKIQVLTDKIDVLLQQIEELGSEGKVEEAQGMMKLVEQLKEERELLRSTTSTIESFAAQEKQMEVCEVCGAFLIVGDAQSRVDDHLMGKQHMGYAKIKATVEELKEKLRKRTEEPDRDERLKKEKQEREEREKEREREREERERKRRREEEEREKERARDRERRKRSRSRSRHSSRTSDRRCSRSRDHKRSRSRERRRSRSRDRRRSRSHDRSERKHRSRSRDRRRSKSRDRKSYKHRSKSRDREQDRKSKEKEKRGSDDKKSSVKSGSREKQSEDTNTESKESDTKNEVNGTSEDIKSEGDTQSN
Target,log2 fold change [1],log2 fold change [2],log2 fold change [3],log2 fold change [4],log2 fold change (entinostat),log2 fold change (vorinostat),log2 fold change (citarinostat),log2 fold change (silmitasertib),log2 fold change [5],log2 fold change [6]
LDAH isoform 2 (UniProt Q9H6V9),-0.049,0.018,0.979 (active),-0.041,0.014,-0.011,0.061,0.014,-0.16,-0.057
KEL (UniProt P23276),-0.004,0.088,-0.215,0.017,-0.022,0.03,0.019,0.108,0.115,-0.001
MIA2 (UniProt Q96PC5),0.03,-0.03,0.06,-0.032,-0.009,0.009,0.059,0.083,-0.045,-0.058
LIMA1 isoform 4 (UniProt Q9UHB6),0.062,-0.045,0.081,0.006,0.004,0.067,-0.024,-0.006,-0.073,-0.012
MAP3K7 (UniProt O43318),-0.162,0.033,-0.141,-0.086,0.035,0.033,0.063,0.004,0.091,-0.068
MFSD11 (UniProt O43934),0.035,0.038,-0.202,0.002,-0.112,-0.028,-0.096,0.044,-0.04,0.063
LARP1 (UniProt Q6PKG0),-0.064,0.002,0.051,-0.04,0.02,0.043,-0.025,0.028,0.113,-0.133
LENG8 (UniProt Q96PV6),-0.012,-0.075,0.042,-0.198,0.085,0.298,0,0.09,-0.144,-0.091
KDM1A isoform 2 (UniProt O60341),0.055,-0.038,-0.063,0.012,0.155,0.135,0.007,0,-0.063,-0.064
MAPKAPK3 (UniProt Q16644),0.147,-0.024,-0.125,-0.052,-0.068,-0.006,-0.012,0.18,-0.141,0.05
MIEF1 (UniProt L0R8F8),0.085,0.094,0.047,0.002,0.007,-0.012,0.039,-0.021,-0.063,-0.056
LPCAT3 (UniProt Q6P1A2),-0.074,-0.105,-0.185,-0.229,0.044,0.024,0.087,0.05,-0.091,0.072
ILVBL (UniProt A1L0T0),-0.053,-0.036,-0.022,-0.007,-0.041,0.002,0.064,-0.008,-0.009,-0.064
MDC1 (UniProt Q14676),0.115,-0.075,-0.054,0.153,0.001,-0.164,0.062,-0.116,-0.026,-0.086
MIER1 isoform 12 (UniProt Q8N108),-0.026,-0.03,-0.074,-0.025,0.292 (active),0.28 (active),0.273 (active),-0.017,-0.066,-0.061
LMBRD1 (UniProt Q9NUN5),0.006,0.046,-0.243,-0.162,0.099,0.048,0.048,-0.028,-0.003,0.049
KPNA6 (UniProt O60684),0.01,-0.007,-0.06,-0.002,0.051,0.061,0.047,0.219,0.067,-0.159
LARP4B (UniProt Q92615),0.028,-0.042,0.048,0.022,0.038,0.027,-0.001,0.008,0.086,-0.112
LARP4 isoform 4 (UniProt Q71RC2),-0.034,-0.094,0.084,0.048,0.037,0.133,-0.004,0.043,0.009,-0.116
LSS (UniProt P48449),0.017,0.108,0.142,-0.049,0.003,0.052,-0.01,0.001,-0.001,-0.033
MIEN1 (UniProt Q9BRT3),0.045,0.003,-0.013,0.001,0.016,-0.042,-0.007,0.004,-0.131,0.057
KMT2C isoform 3 (UniProt Q8NEZ4),-0.021,0.046,-0.756 (active),-0.006,-0.03,0.19,0.104,-0.052,-0.094,-0.076
ITIH4 (UniProt Q14624),0.064,-0.041,-0.136,-0.054,0.048,0.343,0.054,0.083,-0.005,0.275
LUC7L (UniProt Q9NQ29),-0.061,0.011,0.17,-0.043,-0.01,-0.058,-0.052,-0.006,0.133,-0.095
INPP5B (UniProt P32019),0.106,-0.066,-0.003,-0.108,0,0.128,-0.016,0.167,0.118,0.014
LRBA (UniProt P50851),0.002,-0.058,-0.146,-0.039,0.016,0.049,0.034,0.033,-0.025,-0.026
KLC2 (UniProt Q9H0B6),-0.149,-0.084,-0.134,-0.044,0.031,0.044,0.061,0.063,0.007,-0.082
LUC7L3 (UniProt O95232),-0.203,-0.017,0.058,-0.076,-0.051,-0.008,0.083,-0.156,0.086,-0.086
LBR (UniProt Q14739),0.025,-0.008,0.004,-0.003,0.023,0.021,-0.021,-0.085,0.012,0.082
